Data taken from the supplement of paper PMC11417369.
± gives the standard deviation of the averaged measurements. The full ranking holds about 25,000 sequences; the median of “ln(normalized median fluorescence intensity)” is about 10, and the highest 2% start at about 12. This excerpt belongs to a sample that is enriched for the highest values.

Test system: PfAP2-G AP2 domain (GST-tagged)
Assay: gcPBM binding intensity (ln(normalized median fluorescence intensity)); higher = stronger DNA binding
Method in brief: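 GST-tagged P. falciparum DNA-binding domains, expressed in E. coli (about 25 μg on average), were applied for 1 h to an Agilent 4 × 180k array of primer-extended double-stranded 36-bp intergenic genomic probes plus negative controls. The binding buffer was 1× PBS with 1% milk, 0.2 mg/ml BSA, 0.5% salmon testes DNA and 0.03% Triton X-100. Bound protein was detected with Alexa488 anti-GST antibody and scanned at 488 nm. Binding intensity is the highest Masliner-normalised natural-log median intensity across replicate spots of either probe orientation.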

Sequence	gcPBM binding intensity (ln)
TTAAAAGAAAATAGGTGTACACATAATATATACATA [XGTACX_site7697]	11.8 ± 1
TATTTTAATTTTTGTTGTACGCAAATGTGAGGGCAT [XGTACX_site4663]	11.7 ± 1.2
TAACATAAATTTAGGAGTACACTTTTTATACATACA [XGTACX_site4066]	11.7 ± 1
AAAAAGAAAAAAGAAAGTACAAATATACACATTTTT [XGTACX_site3343]	10.9 ± 0.54
TGCACAAAATTATGCACACACCTAAAATTAATTTTT [CACACA_site5596]	10.2 ± 0.21
TTTTGATCATCCAAAATATCTTCATCTGAACTACTA [CACACA_negctrl_site939]	9.84 ± 0.042
TTTTTTTCTTTTTGAGGTACGCATTATTTTATTTGT [XGTACX_site6996]	11.3 ± 0.79
CAGGCGTGAAATATACGTACACACATTATTTATATT [XGTACX_site5337]	11.8 ± 0.94
TATATATATATATGTACACACATATATACCTTTCAT [CACACA_site2679]	11.4 ± 0.81
TTATATTTATATTTATGTACATATTTTGTGTGAAAA [XGTACX_site2367]	11.4 ± 0.97
TTTCATAACAAAAAAGTGCAAAATAGCACGAACATT [GTGCAC_site9703]	10.3 ± 0.16
ATATTTATATATAGTAGTACTTTCAATAATTTAAAT [XGTACX_site7276]	11.4 ± 0.84
AAAAAAATATAAATACGTACATATATATATATATAT [XGTACX_site432]	11.5 ± 0.98
TATAAAAAATTATGTTGTACGTAATATAAAATTTGT [XGTACX_site7122]	11.4 ± 0.86
CATTAATATATATATACATGCACGTTTTAAAAAAAA [TGCATGCA_site875]	10.1 ± 0.23
AATGTGCCCACGCGTACACACAAAAAAAGAAAAAAA [CACACA_site2003]	11.7 ± 1.1
TTCTTTATTTTTTCTACACACATTATATATTCAAAG [CACACA_site5866]	10.12 ± 0.099
TTTTTAATTTTTTTTAAACACACACCGTACATTCAA [CACACA_site7925]	10.8 ± 0.61
ATAATTATCATAGGATGTACATATTTATTTTGTATA [XGTACX_site7797]	11.2 ± 0.67
TACAAATTAATATGTACACACAAATATAAATATGTA [CACACA_site7016]	11.5 ± 0.98
AACAGATAAAAGGGTACACACATATATACAAGTACA [CACACA_site7959]	11.7 ± 0.83
CCATTTACAAAAAGGAGTACACAAATATATGTTTAA [XGTACX_site649]	11.6 ± 0.93

Sequence	gcPBM binding intensity (ln)
CACTTTATACGTAATTGTACTTTTTCTTTTTTTTAT [XGTACX_site3175]	11.5 ± 0.86
TAATTTTCATAATTTTGTACTTAACGTTTTACCTTG [XGTACX_site8048]	10.9 ± 0.5
TTCATTCAAATCCAAGCATGCTTTATTAAAAAATTA [TGCATGCA_site567]	9.84 ± 0.26
TATATCTCTTTATTCACACATACGTTTTAAAATAAT [CACACA_site5542]	10.2 ± 0.13
TTTATATGTATTAAGTGTACACATATAATGTGTTTT [XGTACX_site4890]	11.6 ± 0.87
AAATATTATGTACGCACACACATTTTTGATATATAA [CACACA_site7755]	11.5 ± 0.88
AAAAAAAAAAAAAGTACACACTTTTGCGTACATGTA [CACACA_site7449]	12 ± 0.98
TTATATGTTTTGTGTACACAATTTATTAAATTAATA [CACACA_site5645]	11.7 ± 0.88
ATATATATATACATACGTACACACAAATATTAAAAT [XGTACX_site4007]	11.6 ± 1.2
CTTCTTGTAAAATTTGCATGTAATTAAAAGAGAATG [TGCATGCA_site484]	10.2 ± 0.3
AAAGAAGGGAAACACACACACACACCCACAAAAAAA [CACACA_site3766]	10.3 ± 0.33
AAAAAAAAAAAACATACACACATACATACAGATATA [CACACA_site4681]	9.94 ± 0.13
TTCCAAAATTGCACATGTACAAAATTCTCCAATATG [XGTACX_site3419]	10.9 ± 0.62
TTGTACTACAATCCTTTATTTATTTAAACCTGTATG [CACACA_negctrl_site428]	11.6 ± 1.1
ATATATATATATATATGTACATAATGCATATAATAT [XGTACX_site6142]	11.1 ± 0.52
AAATAAAATAAAAGCACACAAAATGTAAATAATTAT [CACACA_site2775]	10.01 ± 0.035
GTATATTAATAAACATGTACACAATTTATTTATATT [XGTACX_site1012]	11.5 ± 0.98
CCGTATTCAAAAAGGAGTACACAATTATATGTTATA [XGTACX_site641]	11.7 ± 1
AAGATAAAATGATGCACACAAAAGGGTGTAATATAT [CACACA_site1706]	10.13 ± 0.049
AATAAAAAAAATTTCTGTACATATATTTATTATATA [XGTACX_site1883]	11.1 ± 0.74
TTTATTAATTTATAGTGTACATATTAATAATATATT [XGTACX_site7949]	11.3 ± 0.68
AAAAAAGAAAAAAGGACACACATAAATATACTCACG [CACACA_site2904]	11.2 ± 0.91
